Experimental data: the supplement of paper PMC13172266
Structures can show the parent of a compound that is named as a salt.

What was measured:
Test in all cases: cell proliferation relative to vehicle (% of vehicle); higher = less growth inhibition
Details in all cases: 72 h
[1] = test system: U2932 TK216-resistant clone 2
In short: (§1)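 A targeted inhibitor library of 348 compounds was tested on the ABC-DLBCL line U2932, both parental and two clones made resistant to an ETS-targeting agent by repeated exposure over almost a year. Cells were grown at 37°C and 5% CO2 in medium with 10% FBS, then treated at 500 nM or 50 nM for 72 h. MTT was added for 4 h, stopped with 25% SDS, and absorbance was read on a Cytation 3. Proliferation is reported as percent of proliferating cells relative to vehicle (DMSO).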

[2] = test system: U2932 TK216-resistant clone 3
In short: as §1

U2932 parental = test system: U2932 parental
In short: as §1

| SMILES | cell proliferation ([1]; 50 nM) | cell proliferation ([1]; 500 nM) | cell proliferation ([2]; 50 nM) | cell proliferation ([2]; 500 nM) | cell proliferation (U2932 parental; 50 nM) | cell proliferation (U2932 parental; 500 nM) |
| --- | --- | --- | --- | --- | --- | --- |
| CN(C)Cc1ccc(S(=O)(=O)n2ccc(/C=C/C(=O)NO)c2)cc1 [Resminostat] | 99.1 | 93.8 | 92 | 90.4 | 93.4 | 84.7 |
| O=C(Nc1cccc(Nc2ncc(Br)c(NCCc3cnc[nH]3)n2)c1)N1CCCC1 | 95.7 | 87 | 103 | 77 | 99.6 | 68.1 |
| NC(=O)c1cccc2cn(-c3ccc([C@@H]4CCCNC4)cc3)nc12 [MK-4827(Niraparib) tosylate] | 103 | 91.7 | 109 | 103 | 92.5 | 97.1 |
| Cn1nnc2c(C(N)=O)ncn2c1=O [Temozolomide] | 110 | 110 | 107 | 100 | 98.8 | 96.5 |
| COc1ccc(-c2nc(N3CCOCC3)c3sc(CN(C)c4ncc(C(=O)NO)cn4)cc3n2)cn1 | 0.345 | 2.02 | 3.18 | 9.31 | 0.767 | 3.78 |
| CO[C@H]1C[C@@H]2CC[C@@H](C)[C@@](O)(O2)C(=O)C(=O)N2CCCC[C@H]2C(=O)O[C@H]([C@H](C)C[C@@H]2CC[C@@H](OCCO)[C@H](OC)C2)CC(=O)[C@H](C)/C=C(\C)[C@@H](O)[C@@H](OC)C(=O)[C@H](C)C[C@H](C)/C=C/C=C/C=C/1C [Everolimus (RAD001)] | 65.8 | 65.5 | 64.2 | 66.5 | 55.5 | 59.1 |
| CN(C)CCOc1ccc(/C(=C(/CCCl)c2ccccc2)c2ccccc2)cc1 [Toremifene Citrate] | 102 | 84.4 | 101 | 75.1 | 101 | 88.8 |
| CO[C@@H](C(=O)N1Cc2[nH]nc(NC(=O)c3ccc(N4CCN(C)CC4)cc3)c2C1)c1ccccc1 | 97.2 | 84 | 77.8 | 71.7 | 71.8 | 69.5 |
| CC(C)(C)c1cnc(CSc2cnc(NC(=O)C3CCNCC3)s2)o1 | 91.1 | 14.7 | 77.8 | 17.2 | 90.1 | 12.1 |
| O=C(Nc1c[nH]nc1-c1nc2ccc(CN3CCOCC3)cc2[nH]1)NC1CC1 | 90.5 | 67.5 | 75.8 | 60.1 | 69.3 | 54.2 |
| Clc1ccc(C2(c3ccc(-c4cn[nH]c4)cc3)CCNCC2)cc1 | 88.5 | 48.2 | 94.6 | 73.6 | 93 | 75.5 |
| CN(C)c1nc(N(C)C)nc(N(C)C)n1 [Altretamine] | 105 | 102 | 106 | 96.6 | 97.7 | 104 |
| CC(=O)Nc1ccc(NC(=S)NC(=O)c2ccc(C(C)(C)C)cc2)cc1 [Tenovin-1] | 105 | 95.1 | 107 | 102 | 102 | 98.7 |
| CN(C)CC[C@H](CSc1ccccc1)Nc1ccc(S(=O)(=O)NC(=O)c2ccc(N3CCN(Cc4ccccc4-c4ccc(Cl)cc4)CC3)cc2)cc1[N+](=O)[O-] | 89.5 | 39.6 | 96.6 | 37.4 | 92 | 61.2 |
| CO[C@H]1C[C@@H]2CC[C@@H](C)[C@@](O)(O2)C(=O)C(=O)N2CCCC[C@H]2C(=O)O[C@H]([C@H](C)C[C@@H]2CC[C@@H](OP(C)(C)=O)[C@H](OC)C2)CC(=O)[C@H](C)/C=C(\C)[C@@H](O)[C@@H](OC)C(=O)[C@H](C)C[C@H](C)/C=C/C=C/C=C/1C [Ridaforolimus (Deforolimus, MK-8669)] | 67.9 | 64.3 | 62.2 | 58.5 | 56.4 | 57.2 |
| CC(=O)O[C@@]12CO[C@@H]1C[C@H](O)[C@@]1(C)C(=O)[C@H](O)C3=C(C)[C@@H](OC(=O)[C@H](O)[C@@H](NC(=O)OC(C)(C)C)c4ccccc4)C[C@@](O)([C@@H](OC(=O)c4ccccc4)[C@H]21)C3(C)C [Docetaxel] | 8.81 | 11.6 | 5.58 | 6.54 | 9.62 | 9.31 |
| COCC[n+]1c2c(n(Cc3cnccn3)c1C)C(=O)c1ccccc1C2=O [YM155 (Sepantronium Bromide)] | -0.426 | -1.48 | -1.12 | -4.35 | 0.598 | -3.81 |
| Cc1cc(NC(=O)c2cccc(NC(=O)/C=C/CN(C)C)c2)ccc1Nc1nccc(-c2cccnc2)n1 | 99.5 | 106 | 108 | 116 | 96.8 | 103 |
| CCNc1nc(Nc2cc(F)c(C(=O)N3CCOCC3)cc2OC)ncc1C(F)(F)F | 101 | 97.4 | 97.8 | 104 | 104 | 101 |
| COc1cc(CCc2cc(NC(=O)c3ccc(N4CC(C)NC(C)C4)cc3)n[nH]2)cc(OC)c1 (stereo unspecified) | 102 | 101 | 103 | 102 | 98.4 | 95.6 |
| COc1cc(F)c(F)c(Nc2ccc(I)cc2F)c1NS(=O)(=O)C1(C[C@H](O)CO)CC1 [Refametinib (RDEA119, Bay 86-9766)] | 104 | 92.6 | 105 | 97.1 | 92.8 | 96.2 |
| CNc1nc(Nc2cn(C(C)(C)C#N)nc2C)ncc1C(F)(F)F | 101 | 96.4 | 101 | 95.2 | 100 | 98.2 |
| Cc1cn(-c2cc(NC(=O)c3ccc(C)c(Nc4nccc(-c5cccnc5)n4)c3)cc(C(F)(F)F)c2)cn1 [Nilotinib (AMN-107)] | 106 | 110 | 102 | 106 | 103 | 103 |

| SMILES | cell proliferation ([1]; 50 nM) | cell proliferation ([1]; 500 nM) | cell proliferation ([2]; 50 nM) | cell proliferation ([2]; 500 nM) | cell proliferation (U2932 parental; 50 nM) | cell proliferation (U2932 parental; 500 nM) |
| --- | --- | --- | --- | --- | --- | --- |
| Cc1nc(NC(=O)N2CCC[C@H]2C(N)=O)sc1-c1ccnc(C(C)(C)C(F)(F)F)c1 | 98.4 | 78.7 | 96.2 | 85 | 97.7 | 91 |
| CCc1nc(-c2cccc(C)c2)c(-c2ccnc(NC(=O)c3ccccc3)c2)s1 | 103 | 97.7 | 98.4 | 103 | 104 | 101 |
| CCc1cncnc1N1CCN(Cc2nc3ccc(C(F)(F)F)cc3[nH]2)CC1 | 100 | 101 | 96 | 100 | 88.9 | 92 |
| CN(Cc1cnc2nc(N)nc(N)c2n1)c1ccc(C(=O)N[C@@H](CCC(=O)O)C(=O)O)cc1 [Methotrexate] | 102 | 37.1 | 102 | 67.8 | 99.4 | 29.9 |
| CN(CCOc1ccc(CC2SC(=O)NC2=O)cc1)c1ccccn1 (stereo unspecified) [Rosiglitazone] | 100 | 101 | 98.8 | 104 | 94 | 95.2 |
| C[S+]([O-])c1ccc(-c2nc(-c3ccc(F)cc3)c(-c3ccncc3)[nH]2)cc1 (stereo unspecified) | 109 | 101 | 93.4 | 94.4 | 106 | 101 |
| O=C(NOC[C@H](O)CO)c1ccc(F)c(F)c1Nc1ccc(I)cc1F | 101 | 101 | 96.6 | 96 | 92.3 | 91.5 |
| CN1CCN(CCOc2cc(OC3CCOCC3)c3c(Nc4c(Cl)ccc5c4OCO5)ncnc3c2)CC1 [Saracatinib (AZD0530)] | 103 | 97.1 | 99.6 | 101 | 94.1 | 98.9 |
| CC(C)N(C[C@H]1O[C@@H](n2cnc3c(N)ncnc32)[C@H](O)[C@@H]1O)[C@H]1C[C@@H](CCc2nc3cc(C(C)(C)C)ccc3[nH]2)C1 | 98.8 | 91.9 | 97.2 | 91.6 | 101 | 95.4 |
| CC(C)c1onc(-c2c(Cl)cccc2Cl)c1COc1ccc(/C=C/c2cccc(C(=O)O)c2)c(Cl)c1 | 105 | 112 | 104 | 105 | 108 | 111 |
| N#CC[C@H](C1CCCC1)n1cc(-c2ncnc3[nH]ccc23)cn1 | 100 | 95.4 | 103 | 108 | 96.7 | 96.5 |
| OCCn1cc(-c2cnc3nnn(Cc4ccc5ncccc5c4)c3n2)cn1 | 111 | 107 | 105 | 107 | 99.4 | 104 |
| Cc1cc(Nc2cc(N3CCN(C)CC3)nc(/C=C/c3ccccc3)n2)n[nH]1 | 82 | 66.1 | 97.6 | 48.9 | 93 | 46 |
| Cc1cc(Nc2cc(N3CCN(C)CC3)nc(/C=C/c3ccccc3)n2)n[nH]1 [ENMD-2076 L-(+)-Tartaric acid] | 101 | 61.9 | 105 | 57.2 | 99 | 47.6 |
| CNCc1ccc(-c2[nH]c3cc(F)cc4c3c2CCNC4=O)cc1 | 101 | 94.9 | 99.8 | 108 | 96.6 | 93.4 |
| Oc1nc(-c2ccc(C(F)(F)F)cc2)nc2c1CSCC2 | 90.3 | 108 | 111 | 95.1 | 99.3 | 98.2 |
| Cn1cc(-c2ccc3c(c2)CCN3C(=O)Cc2cccc(C(F)(F)F)c2)c2c(N)ncnc21 | 105 | 102 | 108 | 121 | 101 | 105 |
| CC(=O)Nc1cccc(-n2c(=O)n(C3CC3)c(=O)c3c(Nc4ccc(I)cc4F)n(C)c(=O)c(C)c32)c1 | 103 | 105 | 98.2 | 93.7 | 92.9 | 94.4 |
| COC(=O)c1ccc([C@H]2c3[nH]c4ccccc4c3C[C@H](C(=O)OC)N2C(=O)CCl)cc1 | 85 | -2.9 | 84 | -4.49 | 100 | -1.25 |
| CC1(C)CNc2cc(NC(=O)c3cccnc3NCc3ccncc3)ccc21 [Motesanib Diphosphate (AMG-706)] | 103 | 97.7 | 104 | 87.8 | 97.4 | 93.9 |
| COc1ccc2c(Oc3ccc(NC(=O)c4c(C)n(CC(C)(C)O)n(-c5ccccc5)c4=O)nc3)ccnc2c1 | 102 | 103 | 95.4 | 97.4 | 103 | 97 |
| CO[C@H]1/C=C\C=C(/C)C(=O)NC2=CC(=O)C(NCCN(C)C)=C(C[C@@H](C)C[C@H](OC)[C@H](O)[C@@H](C)/C=C(\C)[C@@H]1OC(N)=O)C2=O [17-DMAG (Alvespimycin) HCl] | 46.7 | 3.06 | 42.3 | 17 | 67 | 3.09 |
| CN1CCN(c2ccc3nc(-c4c(N)c5c(F)cccc5[nH]c4=O)[nH]c3c2)CC1 [Dovitinib (TKI-258, CHIR-258)] | 103 | 83.9 | 95.7 | 83.3 | 95.1 | 96.9 |
